The supplement of paper PMC6555819

Each sequence was assayed on LXRa homodimer (NR concentration 270 nM) (assay: PBM binding z-score (relative to random genomic background probes); higher = stronger binding; sequences stand for … in GC…GCGATTGACAGCGTAGAATGAAGG).
Procedure, shortened: (§1)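 Binding buffer was PBS pH 7.4 with 2% milk, 0.02% Triton X-100, 1 mM DTT, 0.2 mg/mL BSA and 0.4 mg/ml salmon testes DNA. In it, ligand-free nuclear receptor dimers were incubated 1 h on custom Agilent 4×180K protein-binding microarrays carrying double-stranded probes. Antibodies against each partner (one per run) detected binding, and z-scores were calculated against random background probes after regression normalization of scanned fluorescence.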

Sequence	PBM binding z-score
CGTCCAAGGTCATTGGAGGTCAGTGAAGACAGAT	6.77
CCTTACGGGTCACTGACAGGTTATAGCGTTTGGA	0.362
TAGCCTAGGTCATTCAGGGGCAAGTATAGAAAGC	2.15
AGAATGAGGTTACCAAAGTTCAGGGAAACGCTTG	7.31
ATATGTAGGTTATCTGGGGTCATTCAGACTAGGC	8.86
GATATAGGGTCAGCTAGAGGCCAGAGTATGGAAA	0.0568
CCTTACGGGTCACGAGGTTGTAGCACGACGAGCG	0.0323
ATCGAAAGGTCGTGAGGTAAGTATACAGAAAGGC	0.488
CCTAGCAGGCCAATCTAGGTCACTCAAGGCTTGA	0.192
ACTTACGGGTCTACGAGGTTATAGCACGCGTATA	0.149
CAAACTAGGTCACAAAAGGTCAAAGTCGAATGAC	7.78
CCTACTGGGCCATTCAGAGGTCAATGATCATATG	4.81
CGTCCAAGGTCAATGCTAGATCAGTGAAAGCATT	0.407
ATCGAAAGGTCGACCAGGTGAGTATACACCGTTT	0.21
AGAATGGGGTTACCAAAGATCAGGGAAACGCTTG	-0.351
CCTACGGGGCCACGAAAGGTCATTGATTCAGTGA	4.26
CGTCAAACTTCAACTAAGGTAACGTAAAGCACGC	0.473
CCTACTGGGCCACGAAAGGCCATTGATTCAGTGA	-0.396
GGAACGAGGGCATTCGAGTTCATAGCATGGCGAT	6.2
TCGCCTAGGTCATGGGCCAGTATACCACGCGAAC	0.142

Sequence	PBM binding z-score
AGAATGAGGTTACCAAAGGTCAGGGAAACGCTTG	8.17
TAGCCTAGGTCATTCAGGGGCCACTATAGAAAGC	1.27
AATACAGGGTCATCGTAGGTCAGAGTACGCACAG	5.76
CAAACTAGGTCACAGTGGTCAAAGTCCGTGCGTA	0.593
CCTACTGGGTCACGAAAGGTCATTGATTCAGTGA	6.45
TCTTGTAGATCAATAGAAGTTAAGAAAGTGCGCT	-0.154
TACCCTAGGTCATTGGGCCAGTATAGTACGCATC	8.18
AGAATGAGGTTAAACGTAGATCAGGGAAGAAAGT	-0.194
CCGAGTTGGTCAAGGTCACACACGCTATAGGTAC	1.98
CCTACTGGACCAAGGTCATTGATCAGTCAAAGCA	1.96
CCTAGTTGGTCAAGGTCACATACGCTATAGGTAC	1.97
ATCTCTAGGTTAAGATAGTTCAGTGAATGCAAAT	2.52
AGAATGAGGTTAAGTTCAGGGAAACAGAATACAT	0.441
TAGCCTAGTTCATGCGGGCCAGTATAGTGTCGGC	-0.511
TAGCCTAGGTCATGGGCCAGTGTACCACGCGAAC	0.0441
ATATGTAGGTTAACTGGGGTCATTCAGACTAGGC	5.57
CCTTACGGGTCAAGGTTATAGCCCGGGTGGTACG	0.231
CGTCCAAGGTCATATGAGGTCAGTGAAGACAGAT	6.17
TAGCCTAGGTCGTTCAGGGGCCAGTATAGAAAGC	-0.424
TAGCCTAGGTCATGCGGGCCAATATAGTGTCGGC	0.473

These sequences were tested on LXRb homodimer (NR concentration 270 nM) in the same assay as above.
Procedure, shortened: as §1

Sequence	PBM binding z-score
CGTCCAAGGTCATTGGAGGTCAGTGAAGACAGAT	1.93
CCTTACGGGTCACTGACAGGTTATAGCGTTTGGA	0.00055
TAGCCTAGGTCATTCAGGGGCAAGTATAGAAAGC	1.41
AGAATGAGGTTACCAAAGTTCAGGGAAACGCTTG	-0.0133
ATATGTAGGTTATCTGGGGTCATTCAGACTAGGC	2.41
GATATAGGGTCAGCTAGAGGCCAGAGTATGGAAA	-0.307
CCTTACGGGTCACGAGGTTGTAGCACGACGAGCG	-0.413
ATCGAAAGGTCGTGAGGTAAGTATACAGAAAGGC	0.774
CCTAGCAGGCCAATCTAGGTCACTCAAGGCTTGA	-0.859
ACTTACGGGTCTACGAGGTTATAGCACGCGTATA	0.121
CAAACTAGGTCACAAAAGGTCAAAGTCGAATGAC	3.46
CCTACTGGGCCATTCAGAGGTCAATGATCATATG	0.521
CGTCCAAGGTCAATGCTAGATCAGTGAAAGCATT	0.497
ATCGAAAGGTCGACCAGGTGAGTATACACCGTTT	0.349
AGAATGGGGTTACCAAAGATCAGGGAAACGCTTG	0.166
CCTACGGGGCCACGAAAGGTCATTGATTCAGTGA	0.262
CGTCAAACTTCAACTAAGGTAACGTAAAGCACGC	0.584
CCTACTGGGCCACGAAAGGCCATTGATTCAGTGA	-0.835
GGAACGAGGGCATTCGAGTTCATAGCATGGCGAT	-0.617
TCGCCTAGGTCATGGGCCAGTATACCACGCGAAC	-0.146

Sequence	PBM binding z-score
AGAATGAGGTTACCAAAGGTCAGGGAAACGCTTG	0.893
TAGCCTAGGTCATTCAGGGGCCACTATAGAAAGC	1.1
AATACAGGGTCATCGTAGGTCAGAGTACGCACAG	1.95
CAAACTAGGTCACAGTGGTCAAAGTCCGTGCGTA	-0.0137
CCTACTGGGTCACGAAAGGTCATTGATTCAGTGA	0.81
TCTTGTAGATCAATAGAAGTTAAGAAAGTGCGCT	0.0744
TACCCTAGGTCATTGGGCCAGTATAGTACGCATC	3.83
AGAATGAGGTTAAACGTAGATCAGGGAAGAAAGT	0.141
CCGAGTTGGTCAAGGTCACACACGCTATAGGTAC	0.352
CCTACTGGACCAAGGTCATTGATCAGTCAAAGCA	0.618
CCTAGTTGGTCAAGGTCACATACGCTATAGGTAC	1.23
ATCTCTAGGTTAAGATAGTTCAGTGAATGCAAAT	0.754
AGAATGAGGTTAAGTTCAGGGAAACAGAATACAT	-0.00698
TAGCCTAGTTCATGCGGGCCAGTATAGTGTCGGC	-0.772
TAGCCTAGGTCATGGGCCAGTGTACCACGCGAAC	-0.0634
ATATGTAGGTTAACTGGGGTCATTCAGACTAGGC	1.43
CCTTACGGGTCAAGGTTATAGCCCGGGTGGTACG	-0.334
CGTCCAAGGTCATATGAGGTCAGTGAAGACAGAT	2.22
TAGCCTAGGTCGTTCAGGGGCCAGTATAGAAAGC	0.206
TAGCCTAGGTCATGCGGGCCAATATAGTGTCGGC	-0.31
